# Assay results as given in PubChem BioAssay AID1159580 (chemical genetic matrix, 2015).
# About 2,000 (36%) of roughly 5,500 compounds were called active. About 18% were inconclusive and are not listed. The list shows a part of the results. Values without a mark were called inactive. Cut-off read from the data, not from the text of the source: active = normalized growth mostly below about 0.91 (no sharp cut-off); inconclusive = no clear call, values can overlap the other calls; inactive = mostly above about 0.92.
# Experiment: chemical genetic growth profiling, strain panel (AID 1159580);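 note: tested at 20 µM; growth read once vehicle control cultures reached saturation at 30 °C; 1 = growth at the plate median or of vehicle wells; lower values mean less growth of the strain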
# Settings: growth OD
compound,measurement,setting,value
CC(C)=CCCC1(C)C=Cc2c(O)c3c(c(CC=C(C)C)c2O1)OC12C(=CC4CC1C(C)(C)OC2(C/C=C(/C)C(=O)O)C4=O)C3=O (stereo not drawn),normalized growth,"S. cerevisiae deletion strains, locus YJL187C, strain SWE1, stronger effect = lower value",0.851 (active)
same,normalized growth,"S. cerevisiae deletion strains, locus YJR043C, strain POL32, stronger effect = lower value",0.821 (active)
same,normalized growth,"S. cerevisiae deletion strains, locus YJR066W, strain TOR1, stronger effect = lower value",0.825
same,normalized growth,"S. cerevisiae deletion strains, locus YKL009W, strain mrt4, stronger effect = lower value",0.965
same,normalized growth,"S. cerevisiae deletion strains, locus YKL068W, stronger effect = lower value",0.943
same,normalized growth,"S. cerevisiae deletion strains, locus YKL085W, strain MDH1 (second series), stronger effect = lower value",0.925 (active)
same,normalized growth,"S. cerevisiae deletion strains, locus YKL085W, strain MDH1, stronger effect = lower value",0.925 (active)
same,normalized growth,"S. cerevisiae deletion strains, locus YKL160W, strain elf1, stronger effect = lower value",0.842 (active)
same,normalized growth,"S. cerevisiae deletion strains, locus YKR001C, strain vps1, stronger effect = lower value",0.628 (active)
same,normalized growth,"S. cerevisiae deletion strains, locus YKR026C, strain gcn3, stronger effect = lower value",0.973
same,normalized growth,"S. cerevisiae deletion strains, locus YKR091W, strain srl3, stronger effect = lower value",0.96
same,normalized growth,"S. cerevisiae deletion strains, locus YLL001W, strain dnm1, stronger effect = lower value",0.881 (active)
same,normalized growth,"S. cerevisiae deletion strains, locus YLL026W, stronger effect = lower value",0.888 (active)
same,normalized growth,"S. cerevisiae deletion strains, locus YLL041C, strain sdh2, stronger effect = lower value",0.958
same,normalized growth,"S. cerevisiae deletion strains, locus YLR027C, strain aat2, stronger effect = lower value",0.827 (active)
same,normalized growth,"S. cerevisiae deletion strains, locus YLR039C, strain RIC1, stronger effect = lower value",0.873
same,normalized growth,"S. cerevisiae deletion strains, locus YLR058C, strain SHM2, stronger effect = lower value",0.884 (active)
same,normalized growth,"S. cerevisiae deletion strains, locus YLR102C, strain apc9, stronger effect = lower value",0.97
same,normalized growth,"S. cerevisiae deletion strains, locus YLR113W, strain HOG1, stronger effect = lower value",0.685 (active)
same,normalized growth,"S. cerevisiae deletion strains, locus YLR221C, strain rsa3, stronger effect = lower value",0.871 (active)
same,normalized growth,"S. cerevisiae deletion strains, locus YLR258W, strain gsy2, stronger effect = lower value",0.861 (active)
same,normalized growth,"S. cerevisiae deletion strains, locus YLR262C, strain YPT6 (second series), stronger effect = lower value",0.685 (active)
same,normalized growth,"S. cerevisiae deletion strains, locus YLR262C, strain YPT6, stronger effect = lower value",0.783
same,normalized growth,"S. cerevisiae deletion strains, locus YLR268W, strain sec22, stronger effect = lower value",0.84 (active)
same,normalized growth,"S. cerevisiae deletion strains, locus YLR320W, strain mms22, stronger effect = lower value",0.732 (active)
same,normalized growth,"S. cerevisiae deletion strains, locus YLR330W, strain CHS5, stronger effect = lower value",0.756 (active)
same,normalized growth,"S. cerevisiae deletion strains, locus YLR342W, strain FKS1 (second series), stronger effect = lower value",0.703 (active)
same,normalized growth,"S. cerevisiae deletion strains, locus YLR342W, strain FKS1, stronger effect = lower value",0.854 (active)
same,normalized growth,"S. cerevisiae deletion strains, locus YLR357W, strain rsc2, stronger effect = lower value",1.02
same,normalized growth,"S. cerevisiae deletion strains, locus YLR370C, strain arc18, stronger effect = lower value",0.984
same,normalized growth,"S. cerevisiae deletion strains, locus YLR371W, strain rom2, stronger effect = lower value",0.955
same,normalized growth,"S. cerevisiae deletion strains, locus YLR384C, strain iki3, stronger effect = lower value",0.989
same,normalized growth,"S. cerevisiae deletion strains, locus YLR418C, strain cdc73, stronger effect = lower value",0.487 (active)
same,normalized growth,"S. cerevisiae deletion strains, locus YML016C, strain PPZ1, stronger effect = lower value",0.963
same,normalized growth,"S. cerevisiae deletion strains, locus YML032C, strain rad52, stronger effect = lower value",0.879 (active)
same,normalized growth,"S. cerevisiae deletion strains, locus YML120C, strain ndi1, stronger effect = lower value",0.855 (active)
same,normalized growth,"S. cerevisiae deletion strains, locus YML124C, strain tub3, stronger effect = lower value",0.979
same,normalized growth,"S. cerevisiae deletion strains, locus YMR058W, strain fet3, stronger effect = lower value",0.507 (active)
same,normalized growth,"S. cerevisiae deletion strains, locus YMR078C, strain ctf18, stronger effect = lower value",0.98
same,normalized growth,"S. cerevisiae deletion strains, locus YMR125W, strain sto1, stronger effect = lower value",0.938
same,normalized growth,"S. cerevisiae deletion strains, locus YMR129W, stronger effect = lower value",0.951
same,normalized growth,"S. cerevisiae deletion strains, locus YMR205C, strain PFK2, stronger effect = lower value",0.623 (active)
same,normalized growth,"S. cerevisiae deletion strains, locus YMR223W, strain ubp8, stronger effect = lower value",0.853 (active)
same,normalized growth,"S. cerevisiae deletion strains, locus YMR231W, strain pep5, stronger effect = lower value",0.911 (active)
same,normalized growth,"S. cerevisiae deletion strains, locus YMR263W, strain SAP30, stronger effect = lower value",0.947
same,normalized growth,"S. cerevisiae deletion strains, locus YMR307W, strain GAS1, stronger effect = lower value",0.571 (active)
same,normalized growth,"S. cerevisiae deletion strains, locus YNL067W, strain RPL9B, stronger effect = lower value",0.93
same,normalized growth,"S. cerevisiae deletion strains, locus YNL071W, strain lat1, stronger effect = lower value",0.324 (active)
same,normalized growth,"S. cerevisiae deletion strains, locus YNL153C, strain GIM3, stronger effect = lower value",0.923
same,normalized growth,"S. cerevisiae deletion strains, locus YNL183C, strain NPR1, stronger effect = lower value",0.8 (active)
same,normalized growth,"S. cerevisiae deletion strains, locus YNL209W, strain ssb2, stronger effect = lower value",0.76 (active)
same,normalized growth,"S. cerevisiae deletion strains, locus YNL233W, strain BNI4, stronger effect = lower value",0.772 (active)
same,normalized growth,"S. cerevisiae deletion strains, locus YNL248C, strain rpa49, stronger effect = lower value",0.976
same,normalized growth,"S. cerevisiae deletion strains, locus YNL250W, strain rad50, stronger effect = lower value",0.952
same,normalized growth,"S. cerevisiae deletion strains, locus YNL271C, strain bni1, stronger effect = lower value",0.981
same,normalized growth,"S. cerevisiae deletion strains, locus YNL298W, strain CLA4, stronger effect = lower value",0.976
same,normalized growth,"S. cerevisiae deletion strains, locus YNL307C, strain MCK1, stronger effect = lower value",0.382 (active)
same,normalized growth,"S. cerevisiae deletion strains, locus YNL322C, strain KRE1 (second series), stronger effect = lower value",0.964
same,normalized growth,"S. cerevisiae deletion strains, locus YNR049C, strain mso1, stronger effect = lower value",0.978
same,normalized growth,"S. cerevisiae deletion strains, locus YNR052C, strain pop2, stronger effect = lower value",0.928
same,normalized growth,"S. cerevisiae deletion strains, locus YOL012C, strain htz1",0.349
same,normalized growth,"S. cerevisiae deletion strains, locus YOL147C, strain pex11, stronger effect = lower value",0.929 (active)
same,normalized growth,"S. cerevisiae deletion strains, locus YOR001W, strain rrp6, stronger effect = lower value",0.918
same,normalized growth,"S. cerevisiae deletion strains, locus YOR061W, strain CKA2, stronger effect = lower value",0.785 (active)
same,normalized growth,"S. cerevisiae deletion strains, locus YOR069W, strain VPS5, stronger effect = lower value",0.975
same,normalized growth,"S. cerevisiae deletion strains, locus YOR070C, strain gyp1, stronger effect = lower value",0.796 (active)
same,normalized growth,"S. cerevisiae deletion strains, locus YOR080W, strain dia2, stronger effect = lower value",0.982
same,normalized growth,"S. cerevisiae deletion strains, locus YOR083W, strain WHI5, stronger effect = lower value",0.842 (active)
same,normalized growth,"S. cerevisiae deletion strains, locus YOR106W, strain vam3, stronger effect = lower value",0.662 (active)
same,normalized growth,"S. cerevisiae deletion strains, locus YOR136W, strain idh2, stronger effect = lower value",0.958
same,normalized growth,"S. cerevisiae deletion strains, locus YOR144C, strain elg1, stronger effect = lower value",0.946
same,normalized growth,"S. cerevisiae deletion strains, locus YOR184W, strain ser1, stronger effect = lower value",0.64 (active)
same,normalized growth,"S. cerevisiae deletion strains, locus YOR231W, strain MKK1, stronger effect = lower value",0.884
same,normalized growth,"S. cerevisiae deletion strains, locus YOR265W, strain rbl2, stronger effect = lower value",0.886 (active)
same,normalized growth,"S. cerevisiae deletion strains, locus YOR270C, strain vph1, stronger effect = lower value",0.632 (active)
same,normalized growth,"S. cerevisiae deletion strains, locus YOR290C, strain snf2, stronger effect = lower value",0.836 (active)
same,normalized growth,"S. cerevisiae deletion strains, locus YOR316C, strain cot1, stronger effect = lower value",0.97
same,normalized growth,"S. cerevisiae deletion strains, locus YPL051W, strain arl3, stronger effect = lower value",0.764 (active)
same,normalized growth,"S. cerevisiae deletion strains, locus YPL078C, strain atp4, stronger effect = lower value",0.885 (active)
same,normalized growth,"S. cerevisiae deletion strains, locus YPL106C, strain sse1, stronger effect = lower value",1.01
same,normalized growth,"S. cerevisiae deletion strains, locus YPL240C, strain hsp82, stronger effect = lower value",0.908 (active)
same,normalized growth,"S. cerevisiae deletion strains, locus YPL256C, strain CLN2, stronger effect = lower value",0.816 (active)
same,normalized growth,"S. cerevisiae deletion strains, locus YPR119W, strain clb2, stronger effect = lower value",0.988
same,normalized growth,"S. cerevisiae deletion strains, locus YPR141C, strain kar3, stronger effect = lower value",0.982
same,normalized growth,"S. cerevisiae deletion strains, locus YPR163C, strain tif3, stronger effect = lower value",0.9 (active)
same,normalized growth,"S. cerevisiae deletion strains, locus YPR167C, strain met16, stronger effect = lower value",0.91 (active)
same,normalized growth,"S. cerevisiae deletion strains, strain wtn01, stronger effect = lower value",0.868 (active)
same,normalized growth,"S. cerevisiae strains, strain wild type, stronger effect = lower value",0.78 (active)
